Experimental data taken from PubChem BioAssay (EPA / NIEHS).
Calls of active or inactive are those of the source. How the source made its calls: active means hit-call score of the fitted dose curve at least 0.9, where 1 is the maximum; inactive means score below 0.9.

Each molecule was assayed on Epidermal growth factor receptor (EGFR), EGFR (gene 1956) (assay: BSK_hDFCGF_EGFR: BioMAP Diversity Plus: hDFCGF Assay for Epidermal growth factor receptor (EGFR) Biomarker Activity (AID 2283057)). Settings: primary human foreskin fibroblasts; actives raise or lower the signal.
How it was run: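 hDFCGF system, primary human foreskin fibroblasts; compound 24 h; EGFR measured by ELISA; DMSO = negative control/baseline; bidirectional fitting.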

SMILES | outcome
CCC(C)(CC)c1cc(NC(=O)c2c(OC)cccc2OC)on1 | inactive
Nn1cnnc1 | inactive
CCCCCCCCOC(=O)c1ccccc1C(=O)OCCCCCCCC | inactive
Clc1ccc(Cl)cc1 | inactive
Cc1ccccc1O | inactive
Cc1cc(-c2ccc(N)c(C)c2)ccc1N | inactive
CC#Cc1cc(C)nc(Nc2ccccc2)n1 | inactive
CO/C=C(/C(=O)OC)c1ccccc1COc1cccc(C(F)(F)F)n1 | inactive
ClC1=C(Cl)[C@]2(Cl)[C@@H]3[C@@H](Cl)[C@H]4O[C@H]4[C@@H]3C1(Cl)C2(Cl)Cl | inactive
C=CC(=O)NCNC(=O)C=C | inactive
CCCCCCCCCc1ccc(O)cc1 | inactive
N#Cc1ccc(N(CC(N)=O)CC(F)(F)F)cc1C(F)(F)F | inactive
CCC(C)(c1ccc(O)cc1)c1ccc(O)cc1 | inactive
O=C(N[C@H]1CN2CCC1CC2)c1cc2ccoc2cn1 | inactive
ClC1=C(Cl)[C@]2(Cl)[C@@H]3[C@@H]4C[C@@H]([C@H]5O[C@@H]45)[C@@H]3[C@@]1(Cl)C2(Cl)Cl | inactive
O=C(NC(=O)c1cc(F)c(F)cc1Cl)Nc1cc(F)ccc1N1CCC(C(=O)O)CC1 | inactive
O=S(=O)(O)C(F)(F)C(F)(F)C(F)(F)C(F)(F)C(F)(F)C(F)(F)F | inactive

SMILES | outcome
C1CC2OC2CC1C1CO1 (stereo unspecified) | inactive
ClC1=C(Cl)[C@]2(Cl)[C@@H]3[C@H]4C[C@H]([C@@H]5O[C@H]45)[C@@H]3[C@@]1(Cl)C2(Cl)Cl | inactive
C[C@]12CCC(=O)C=C1CC[C@@H]1[C@@H]2CC[C@]2(C)C(=O)CC[C@@H]12 | inactive
CCC(C)c1cc([N+](=O)[O-])cc([N+](=O)[O-])c1O (stereo unspecified) | inactive
CCC(=O)O[C@H]1CC[C@H]2[C@@H]3CCC4=CC(=O)CC[C@]4(C)[C@H]3CC[C@]12C | inactive
Clc1ccc(C(Cl)(Cl)Cl)cc1 | inactive
Oc1ccc(Cl)cc1Cl | inactive
C[C@]12CCC(=O)C=C1CC[C@@H]1[C@@H]2CC[C@@]2(C)[C@H]1CC[C@]2(C)O | inactive
CC(C)C(=O)OCC(C)(C)C(OC(=O)C(C)C)C(C)C (stereo unspecified) | inactive
O=NN(c1ccccc1)c1ccccc1 | inactive
Oc1ccc(C(c2ccc(O)cc2)(C(F)(F)F)C(F)(F)F)cc1 | inactive
CCCCCCOC(=O)c1ccccc1C(=O)OCCCCCC | inactive
Sc1ccccc1 | inactive
Clc1ccc(C(c2ccccc2Cl)C(Cl)(Cl)Cl)cc1 (stereo unspecified) | inactive
c1cc2ccc3cccc4ccc(c1)c2c34 | inactive
CCCN(CCC)N=O | inactive

The molecules below were run on Interleukin-8 (IL8), CXCL8 (gene 3576) (assay: BSK_hDFCGF_IL8: BioMAP Diversity Plus: hDFCGF Assay for Interleukin-8 (IL8) Biomarker Activity (AID 2283058)). Settings: primary human foreskin fibroblasts; actives raise or lower the signal.
How it was run: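 Primary human foreskin fibroblasts (hDFCGF system) dosed with chemical; IL-8 measured by ELISA 24 hours later. Bidirectional curve fitting relative to DMSO baseline; cytotoxicity tracked in parallel cultures by SRB total protein staining.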

SMILES | outcome | AC50
CCC(C)(CC)c1cc(NC(=O)c2c(OC)cccc2OC)on1 | inactive | –
Nn1cnnc1 | inactive | –
CCCCCCCCOC(=O)c1ccccc1C(=O)OCCCCCCCC | inactive | –
Clc1ccc(Cl)cc1 | inactive | –
Cc1ccccc1O | inactive | –
Cc1cc(-c2ccc(N)c(C)c2)ccc1N | inactive | –
CC#Cc1cc(C)nc(Nc2ccccc2)n1 | inactive | –
CO/C=C(/C(=O)OC)c1ccccc1COc1cccc(C(F)(F)F)n1 | inactive | –
ClC1=C(Cl)[C@]2(Cl)[C@@H]3[C@@H](Cl)[C@H]4O[C@H]4[C@@H]3C1(Cl)C2(Cl)Cl | inactive | –
C=CC(=O)NCNC(=O)C=C | inactive | –
CCCCCCCCCc1ccc(O)cc1 | – | 17.2 µM (active)
N#Cc1ccc(N(CC(N)=O)CC(F)(F)F)cc1C(F)(F)F | inactive | –
CCC(C)(c1ccc(O)cc1)c1ccc(O)cc1 | inactive | –
O=C(N[C@H]1CN2CCC1CC2)c1cc2ccoc2cn1 | inactive | –
ClC1=C(Cl)[C@]2(Cl)[C@@H]3[C@@H]4C[C@@H]([C@H]5O[C@@H]45)[C@@H]3[C@@]1(Cl)C2(Cl)Cl | inactive | –
O=C(NC(=O)c1cc(F)c(F)cc1Cl)Nc1cc(F)ccc1N1CCC(C(=O)O)CC1 | inactive | –
O=S(=O)(O)C(F)(F)C(F)(F)C(F)(F)C(F)(F)C(F)(F)C(F)(F)F | inactive | –

SMILES | outcome | AC50
C1CC2OC2CC1C1CO1 (stereo unspecified) | inactive | –
ClC1=C(Cl)[C@]2(Cl)[C@@H]3[C@H]4C[C@H]([C@@H]5O[C@H]45)[C@@H]3[C@@]1(Cl)C2(Cl)Cl | inactive | –
C[C@]12CCC(=O)C=C1CC[C@@H]1[C@@H]2CC[C@]2(C)C(=O)CC[C@@H]12 | inactive | –
CCC(C)c1cc([N+](=O)[O-])cc([N+](=O)[O-])c1O (stereo unspecified) | inactive | –
CCC(=O)O[C@H]1CC[C@H]2[C@@H]3CCC4=CC(=O)CC[C@]4(C)[C@H]3CC[C@]12C | – | 38.2 µM (active)
Clc1ccc(C(Cl)(Cl)Cl)cc1 | inactive | –
Oc1ccc(Cl)cc1Cl | inactive | –
C[C@]12CCC(=O)C=C1CC[C@@H]1[C@@H]2CC[C@@]2(C)[C@H]1CC[C@]2(C)O | inactive | –
CC(C)C(=O)OCC(C)(C)C(OC(=O)C(C)C)C(C)C (stereo unspecified) | inactive | –
O=NN(c1ccccc1)c1ccccc1 | inactive | –
Oc1ccc(C(c2ccc(O)cc2)(C(F)(F)F)C(F)(F)F)cc1 | – | 30.6 µM (active)
CCCCCCOC(=O)c1ccccc1C(=O)OCCCCCC | inactive | –
Sc1ccccc1 | inactive | –
Clc1ccc(C(c2ccccc2Cl)C(Cl)(Cl)Cl)cc1 (stereo unspecified) | – | 10.8 µM (active)
c1cc2ccc3cccc4ccc(c1)c2c34 | inactive | –
CCCN(CCC)N=O | inactive | –
